Chronic BCR inh: qHTS Assay to Find Inhibitors of Chronic Active B-Cell Receptor Signaling; ABC-DLBCL IkBa-CBG/CBR reporter, luminescence ratio, 4 h; AID 493014, 2011; actives 0.05% (n = 340,000); Potency, µM (series often up to 46.1 µM), hits mostly inhibitors; active means well fitted inhibition curve with a large enough effect in the signal ratio, with a control signal flat, not every such curve was filed as active; inconclusive means small, poorly fitted or top-dose-only effect, or effect the other way, or a change in a side signal; the % refers to the signal ratio
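Concentration-response series (up to 46 uM) were applied to TMD8 dual-reporter cells for 4 h at 37C with doxycycline. Green/red ratio, after filter-overlap correction, defined %Activity; red signal alone was normalised to basal cells and zero luminescence.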
VP16 counter: VP16 counterscreen qHTS for inhibitors of ROR gamma transcriptional activity; actives 3.5% (n = 310,000); Potency, µM (series often up to 53.6 µM), most hits filed as inhibitors; AID 2546, 2010; Drosophila S2 Gal4-VP16 UAS-luciferase, luminescence, 20 h;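 further: Gal4-VP16 expression switched on by copper sulfate through the metallothionein promoter; nearly all actives have a fitted effect of over 50% in size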
MCF10A rereplic: A quantitative high throughput screen for small molecules that induce DNA re-replication in MCF 10a normal breast cells. MCF 10A DNA re-replication, Hoechst nuclear intensity, 48 h. Potency, µM (series often up to 46.1 µM), most hits filed as activators. actives 2.9% (n = 350,000). AID 624296, 2012; further: nearly all actives have a fitted effect of over 50% in size
Giardia kill: Small Molecules that selectively kill Giardia lamblia: qHTS; Giardia lamblia trophozoite viability; activity change, % at 7.66 µM, hits read low; actives 0.15% (n = 340,000); AID 540267, 2011; in the data active means activity change below about -80%; inconclusive means between about -30% and that limit;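 further: parasites exposed to compound for two days anaerobically before the ATP read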
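Luminescent ATP signal served as the viability read-out, measured 15-30 min after adding ATP detection reagent to trophozoites that had been incubated with compounds for 48 hrs at 37 deg C anaerobically at 100 cells/well.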
RORgamma inh: qHTS for inhibitors of ROR gamma transcriptional activity; Nuclear receptor ROR-gamma (Mus musculus), P51450; Drosophila S2 Gal4-RORgamma UAS-luciferase reporter, 20 h; Potency, µM (doses to about 53.6 µM), hits mostly inhibitors; actives 5.4% (n = 310,000); further: nearly all actives have a fitted effect of over 60% in size
Target sequence (P51450 whole entry, looked up, the tested form may be a part): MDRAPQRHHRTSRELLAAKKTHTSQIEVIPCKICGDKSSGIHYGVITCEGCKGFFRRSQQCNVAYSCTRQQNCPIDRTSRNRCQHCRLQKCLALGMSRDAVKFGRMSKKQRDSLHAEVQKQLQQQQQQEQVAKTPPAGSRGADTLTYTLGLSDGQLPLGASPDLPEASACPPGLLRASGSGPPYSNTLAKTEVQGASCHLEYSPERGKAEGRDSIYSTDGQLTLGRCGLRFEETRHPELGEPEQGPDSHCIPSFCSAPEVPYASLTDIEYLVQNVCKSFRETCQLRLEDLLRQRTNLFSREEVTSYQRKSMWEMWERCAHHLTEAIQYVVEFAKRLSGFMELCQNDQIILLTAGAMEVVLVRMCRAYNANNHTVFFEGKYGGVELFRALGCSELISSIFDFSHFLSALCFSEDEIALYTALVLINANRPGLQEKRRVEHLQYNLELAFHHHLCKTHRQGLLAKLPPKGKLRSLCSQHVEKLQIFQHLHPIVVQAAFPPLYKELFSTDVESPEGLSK
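Stably transfected Drosophila Schneider cells are the test system, with ROR gamma fused to Gal4 and luciferase under UAS control; luminescence is read after 20 hr of 700 uM copper sulfate induction at ambient temperature.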
SW480 rerep: A quantitative high throughput screen for small molecules that induce DNA re-replication in SW480 colon adenocarcinoma cells; Potency, µM (titrated, usually from 46.1 µM), most hits filed as activators; actives 1.8% (n = 340,000); SW480 DNA re-replication, Hoechst DNA content imaging, 48 h; AID 624297, 2012; further: nearly all actives have a fitted effect of over 55% in size
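Treated cells incubate 48 hr (37 C, 5% CO2), are stained 40 min with Hoechst, and nuclear fluorescence is enumerated; a rise in nuclei with high DNA signal marks re-replication.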
Each line names hits and unclear results; the compound was inactive in the other large screens. A selection: hits, their analogues and other compounds. The true share with any hit is near 8.3%. Unless noted, the call rests on the fitted dose curve; in most records, active means well fitted curve in the direction sought with a large enough effect; inconclusive means small, poorly fitted or top-dose-only effect, or another doubt; inactive means no such curve, though single readings can be large; an effect the other way counts as inactive or inconclusive.

CC(=O)O[C@@H](C)C#C[Si](C)(C)c1ccccc1	RORgamma inh inconclusive (no result: Chronic BCR inh, MCF10A rereplic, Giardia kill, SW480 rerep)
Cc1cc(SCC(=O)c2ccccc2)n2nc(C)nc2n1	Chronic BCR inh inconclusive, VP16 counter 7.08µM, RORgamma inh 14.1µM, SW480 rerep inconclusive
COc1ccc(S(=O)(=O)N2CCOC2CNC(=O)C(=O)NCc2ccccn2)cc1 (centres undefined)	none (no result: Chronic BCR inh, VP16 counter, RORgamma inh)
S=c1[nH]nc(-c2cccs2)n1/N=C/c1cn(-c2ccccc2)nc1-c1cccs1	Chronic BCR inh inconclusive, VP16 counter inconclusive, MCF10A rereplic inconclusive, RORgamma inh 7.9µM
CNC(=S)N/N=C/c1cc(Br)c(OCc2ccncc2)c(OC)c1	Chronic BCR inh inconclusive, VP16 counter inconclusive
CCNC(=S)Nc1ccc(Cl)cc1	Chronic BCR inh inconclusive, RORgamma inh 8.91µM
COc1ccc(C(=O)CN2CCN(c3ccc(F)cc3)CC2)cc1	Chronic BCR inh inconclusive
COc1ccc(OC)c(/C=C/c2[nH]c(=O)[nH]c(=O)c2[N+](=O)[O-])c1	MCF10A rereplic 5.2µM
CCn1c(SCC(=O)N2CCC(C)CC2)nc2c(c1=O)SCC2	Chronic BCR inh inconclusive, RORgamma inh inconclusive
Nc1c(C(=O)N2CCOCC2)sc2nc(N3CCOCC3)c3c(c12)CCCC3	Chronic BCR inh inconclusive
COc1ccc(-c2cnnc(N/N=C/c3ccc(-c4ccc([N+](=O)[O-])cc4)o3)n2)cc1	MCF10A rereplic 1.03µM, SW480 rerep inconclusive
CCOc1ccc(NC(=O)c2sc3nc(N4CCOCC4)c4c(c3c2N)CCCC4)cc1	MCF10A rereplic 23µM, SW480 rerep 2.9µM
COc1ccc(-n2c(=S)[nH]c3cc(C(=O)Nc4ccccc4OC)ccc3c2=O)cc1	VP16 counter inconclusive, RORgamma inh 1.6µM (no result: MCF10A rereplic, Giardia kill, SW480 rerep)
CC(C(c1ccc2c(c1)OCO2)c1c(N)n(C)c(=O)n(C)c1=O)[N+](=O)[O-] (centres undefined)	MCF10A rereplic 11.6µM, SW480 rerep inconclusive (no result: Chronic BCR inh, VP16 counter, RORgamma inh)
CC(=O)Oc1ccc(C2(C)CC(C)(C)Oc3cc(OC(C)=O)ccc32)c(OC(C)=O)c1 (centres undefined)	Chronic BCR inh inconclusive
COC(=O)[C@H]1C[C@H]1[C@@H](NC(=O)c1ccc[nH]1)c1ccccc1	VP16 counter inconclusive, MCF10A rereplic inconclusive (no result: Chronic BCR inh)
O=C(NCCCn1ccnc1)c1cc(Cl)cc(Cl)c1	MCF10A rereplic inconclusive
CCN(CC)CCCNC(=O)c1sc2nc(-c3ccc(F)cc3)cn2c1C	Chronic BCR inh inconclusive, MCF10A rereplic 23.1µM, SW480 rerep inconclusive
CN(C)CCCN(C(=O)c1ccc(S(=O)(=O)N2CCc3ccccc3C2)cc1)c1nc2c(F)cc(F)cc2s1	SW480 rerep 3.66µM (no result: VP16 counter, RORgamma inh)
COC(=O)c1c(NC(=O)C(=O)N2CCCC2)sc2c1CC(C)(C)OC2	none
c1ccc(-c2sc3ccccc3c2-c2ccc(OCCN3CCCC3)cc2)cc1	Chronic BCR inh inconclusive, SW480 rerep 4.6µM (no result: VP16 counter, RORgamma inh)
COc1cc(S(C)=O)ccc1-c1nc2ncccc2[nH]1 (centres undefined)	Chronic BCR inh inconclusive
COc1ccc(C2=NCN(c3ccc(C)cc3)C(=S)N2)cc1	VP16 counter 2.8µM
O=C(CC12CC3CC(CC(C3)C1)C2)NC(=S)NCc1ccco1	VP16 counter inconclusive, RORgamma inh 3.55µM
CC1CCN(C(=O)COC(=O)c2ccc(Br)o2)CC1	none
CCOC(=O)c1c(NC(=S)NCC2CCCO2)sc(C)c1C (centres undefined)	VP16 counter 4.47µM, RORgamma inh 1.58µM
CC(C)COc1cccc(-c2cc(C(=O)N/N=C/c3ccncc3)c3ccccc3n2)c1	VP16 counter inconclusive, MCF10A rereplic 18.4µM
CC(=O)NCCc1ccc(S(=O)(=O)Nc2ccc(NC(=O)c3ccc(F)cc3)cc2)cc1	none
O=C(NCc1ccccc1Cl)c1cc2c(s1)CS(=O)(=O)C2	none
COc1ccc2nc(NC(=O)c3ccccc3O)sc2c1	Chronic BCR inh inconclusive, VP16 counter inconclusive, MCF10A rereplic 20.6µM, Giardia kill inconclusive, RORgamma inh 7.08µM, SW480 rerep inconclusive
COc1cccc(NC(=O)CN(C)C(=O)c2cc3c(s2)CCCCC3)c1	none (no result: VP16 counter, RORgamma inh)
N/C(Cc1ccc([N+](=O)[O-])cc1)=N\OC(=O)CC1CCCCC1	VP16 counter 13µM, RORgamma inh 13µM
CCOc1cc(NC(=S)NCCOC)c(OCC)cc1NC(=O)c1ccco1	VP16 counter inconclusive, RORgamma inh 13µM
O=C(CSc1ccc(-c2ccc(-n3cccn3)cc2)nn1)Nc1ccccc1F	none (no result: VP16 counter, RORgamma inh)
Cc1c(F)cccc1NS(=O)(=O)c1cccs1	none (no result: VP16 counter, MCF10A rereplic, Giardia kill, RORgamma inh, SW480 rerep)
Cc1cc(=O)c2cc(NC(=O)c3ccccc3Cl)ccc2[nH]1	Chronic BCR inh inconclusive
CCCOc1ccc(C(=O)NNC(=S)NC(=O)c2cc(-c3ccccc3)nc3ccccc23)cc1	RORgamma inh 7.1µM
COc1ccc(COC(=O)C2=C(C)NC(=O)NC2c2cc(OC)ccc2OC)cc1 (centres undefined)	Chronic BCR inh inconclusive, MCF10A rereplic 0.52µM
Cc1cc(C)cc(OCC(=O)OCC(=O)N(C)CC(=O)Nc2ccc(F)cc2)c1	none (no result: VP16 counter, RORgamma inh)
COc1cc(/C=C/c2ccc3c(Br)cc(Br)c(O)c3n2)ccc1O	Chronic BCR inh inconclusive, VP16 counter 0.32µM, MCF10A rereplic 13µM, RORgamma inh 0.4µM, SW480 rerep inconclusive
Cc1cccc(C)c1NC(=S)NC1CCCCC1	VP16 counter 4.47µM, RORgamma inh 6.31µM
CCOc1ccc(C(=O)OCC(=O)NCC2CCCO2)cc1 (centres undefined)	none (no result: VP16 counter, RORgamma inh)
Cc1ccc(S(=O)(=O)N2CCN(c3nc(-c4cccs4)cc4ccccc34)CC2)cc1	none (no result: Chronic BCR inh, VP16 counter, MCF10A rereplic, RORgamma inh, SW480 rerep)
NC(=O)N/N=C(/CCCCCC/C(=N\NC(N)=O)c1ccccc1)c1ccccc1	Chronic BCR inh inconclusive, VP16 counter inconclusive, MCF10A rereplic inconclusive, SW480 rerep inconclusive
COc1ccc(C2c3c(ncn(CCCO)c3=N)Oc3ccc4ccccc4c32)cc1 (centres undefined)	Chronic BCR inh inconclusive, MCF10A rereplic inconclusive, SW480 rerep inconclusive
O=C(Nc1nnc(-c2ccc(F)cc2)s1)Nc1ccccc1F	none
Cc1ccc(S(=O)(=O)N2CCOCC2)cc1C(=O)Nc1ccccc1F	none (no result: VP16 counter, RORgamma inh)
COc1ccc(NC(=O)c2nc[nH]c2C(=O)N[C@@H](C)C(=O)OC(C)(C)C)cc1	VP16 counter inconclusive, RORgamma inh 11.2µM
Cc1nc(SC2CC(=O)N(c3ccccc3)C2=O)nc2c1CCCC2 (centres undefined)	SW480 rerep inconclusive
O=C(O)Cc1ccc(NC(=O)c2ccc(NC(=O)C3CC3)cc2)cc1	Chronic BCR inh inconclusive
Cc1[nH]c2ccccc2c1SCc1n[nH]c(=S)n1C	none
CCc1ccc(-c2cc(C(F)(F)F)n3nc(C(=O)Nc4c(C)nn(Cc5ccccc5C)c4C)cc3n2)s1	MCF10A rereplic inconclusive, SW480 rerep 2.59µM
C(=N\Nc1nc(N2CCCC2)nc(N2CCCC2)n1)/c1ccccc1OCc1ccccc1	RORgamma inh 2.82µM, SW480 rerep inconclusive
C=C(C)C1Cc2c(C)nn(-c3ccccn3)c2C1 (centres undefined)	VP16 counter inconclusive, RORgamma inh 13µM

Screening results deposited in PubChem by National Center for Advancing Translational Sciences (NCATS).
